According to PubChem BioAssay AID2094 (Broad Institute, 2009):
About 1,200 (0.4%) of roughly 300,000 compounds were called active. This is one part of a sample in which actives are shown more often than they occur. Unmarked numbers belong to inactive results. Cut-off read from the data, not from the text of the source: active = activity change below about -75% (passing the limit was not always enough); inconclusive = no clear call, values can overlap the other calls.

Assay: Vibrio harveyi AI-2 quorum sensing modulators, primary screen, JMH597 strain, luminescence/OD600 ratio (AID 2094);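 note: luminescence divided by OD600 gain over 9 h not by final OD600 alone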
Details: Vibrio harveyi JMH597 AI-2 luminescence/OD600 ratio, 9 h; at 7.5 µM; stronger effect = lower value; 0 = neutral-control median; strain lacks LuxN and CqsS sensors

**Q.** Which activity change does the source give for `NC(=O)c1ccc(NC(=O)COC(=O)c2ccc([N+](=O)[O-])cc2)cc1` here?
**A.** The activity change was 17.8%.

**Q.** Which activity change does the source give for `Cc1ccc(NC(=O)C2CCN(S(=O)(=O)c3ccc4c(c3)NC(=O)CO4)CC2)cc1C` here?
**A.** Its activity change is -2.55%.

**Q.** Which activity change does the source give for `Cc1ccc(/C=C/C(=O)Nc2ccc([N+](=O)[O-])c(NC(=O)/C=C/c3ccc(C)o3)c2)o1` here?
**A.** Its activity change is 34.4%.

**Q.** For `O=C(c1ccc(-c2ccccc2)cc1)C1CCCN(C(=O)c2cncs2)C1` (stereo not drawn), which activity change is on record?
**A.** The activity change was -77.4% (active).

**Q.** Which activity change does the source give for `CCCc1ccc(OCC(=O)NNC(=S)NC(=O)c2ccco2)cc1` here?
**A.** The activity change was -5.63%.

**Q.** With `O=C(/C=C/c1ccc(F)cc1)NCCNC(=O)/C=C/c1ccc(F)cc1` as the compound, how does the activity change read?
**A.** The activity change was 20.3%.

**Q.** With `COc1ccc(C2N=C(N)N=C(N)N2c2ccccc2)cc1OC` (stereo not drawn) as the compound, how does the activity change read?
**A.** The activity change was 19.2%.

**Q.** For `N/C(=N\OC(=O)Cc1ccccc1[N+](=O)[O-])c1ccc(Br)cc1`, which activity change is on record?
**A.** The activity change was -5%.

**Q.** Which activity change does the source give for `COc1ccccc1C(=O)N1C(CC(=O)Nc2ccccc2C)C(=O)NC2CCCCC21` (stereo not drawn) here?
**A.** Its activity change is 6.5%.

**Q.** Which activity change does the source give for `CCCOCC(O)CC(CC)C(=O)NNC(=S)Nc1ccccc1` (stereo not drawn) here?
**A.** The activity change was 0.623%.

**Q.** Which activity change does the source give for `C=C(C)c1cccc(C(C)(C)NC(=O)NC2CCCC2)c1` here?
**A.** The activity change was 1.39%.

**Q.** For `CCCC1NC(=O)NC(C)=C1C(=O)OCC` (stereo not drawn), which activity change is on record?
**A.** The activity change was 2.55%.

**Q.** With `Cc1c(NC(=O)C(C)OC(=O)c2c3c(nc4ccccc24)CCC(C)C3)c(=O)n(-c2ccccc2)n1C` (stereo not drawn) as the compound, how does the activity change read?
**A.** The activity change was 5.39%.

**Q.** With `NC(=O)c1ccc(-c2csnn2)cc1` as the compound, how does the activity change read?
**A.** Its activity change is -13%.

**Q.** Which activity change does the source give for `CC(C)(C)c1ccc(CN2C(=O)c3ccccc3S2(=O)=O)cc1` here?
**A.** The activity change was 21.7%.

**Q.** Which activity change does the source give for `CN(C)c1ccc(/C=C/C(=O)c2ccc(O)cc2)cc1[N+](=O)[O-]` here?
**A.** The activity change was -93% (active).

**Q.** For `O=c1[nH]c(NCCO)nnc1Cc1ccc(Cl)cc1`, which activity change is on record?
**A.** Its activity change is -1.67%.

**Q.** Which activity change does the source give for `CC(C)c1ccc(/C=C/C(=O)NNC(=O)c2cccnc2)cc1` here?
**A.** The activity change was 5.1%.

**Q.** Which activity change does the source give for `O=C(c1cc(-c2cccc(O)c2)on1)N1CCc2ccccc2C1` here?
**A.** Its activity change is -84.1% (active).

**Q.** With `COC(=O)c1ccc(CSc2nncn2N)cc1` as the compound, how does the activity change read?
**A.** The activity change was 26.7%.

**Q.** For `C/C(CC1CC(C)(C)OC1=O)=N/Nc1nc(-c2ccccc2)cs1` (stereo not drawn), which activity change is on record?
**A.** The activity change was 26.9%.

**Q.** For `Cc1cc(C(=O)OCC(=O)Nc2ccc(F)c(F)c2)c(C)o1`, which activity change is on record?
**A.** The activity change was -93.5% (active).

**Q.** With `Oc1ccc(N=Nc2nccs2)c(O)c1` as the compound, how does the activity change read?
**A.** Its activity change is -86.3% (active).

**Q.** Which activity change does the source give for `COc1ccc(N2CCN(S(=O)(=O)c3cc(Br)cnc3N)CC2)cc1` here?
**A.** The activity change was 15.8%.

**Q.** For `Cc1ccccc1C(=O)N1CCN(c2ccc(NC(=O)c3cccs3)cc2)CC1`, which activity change is on record?
**A.** Its activity change is 11.9%.

**Q.** Which activity change does the source give for `O=S1(=O)N=C(N(CCO)/N=C/c2ccccc2F)c2ccccc21` here?
**A.** The activity change was 15.9%.

**Q.** Which activity change does the source give for `COc1ccc(C(=O)NNC(=S)NC(=O)c2ccccc2)cc1` here?
**A.** The activity change was -106% (active).

**Q.** Which activity change does the source give for `Cc1cccc(-c2noc(-c3ccc(F)cc3)n2)c1` here?
**A.** Its activity change is 2.4%.
